Assay results: PubChem BioAssay (NCI)
This is part of a sample that, as a whole, favours compounds with a hit. Of some 83,000 tested, about 20% had one in any assay.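 Single-dose data. Exposure time 48 hours. Values below 10 considered active.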 Activity calls are given as the source filed them.

system: A498 renal; test: NCI-60 one-dose screen, 48 h (100 = growth as untreated, 0 = no growth, -100 = all killed); settings: 10 µM unless noted
Experimental: Growth inhibition of the A498 human tumor cell line is measured as a screen for anti-cancer activity. Cells are grown in 96 well plates and exposed to the test compound for 48 hours. Compounds are tested at a single concentration, which is 10^-5 M for most compounds. The reported endpoint is percent growth (GI% or GIPRCNT), where numbers from 0 - 100% represent growth inhibition, and numbers from -100% - 0 represent cell death. For example, a value of 40 represents 60% growth inhibition. A value of 0 means no net growth occurred over the course of the experiment. A value of -40 indicates 40% of cells at the beginning of the experiment died by the end of the experiment. A value of -100 means all cells are dead at the end of the experiment.
NCI-60 Human Tumor Cell Lines Screen was performed using the standard one-dose NCI protocol, which is described in more detail at https://dtp.cancer.gov/discovery_development/nci-60/default.htm.
Compounds with GIPRCNT values below 10 were considered active. Activity score was based on GIPRCNT using the following formula: […]
Score is 0 for GIPRCNT values of 100 or above, 50 for GIPRCNT values of 0, and 100 for GIPRCNT values of -100.

SMILES | growth
COc1cc(/C=C2\CCC/C(=C\c3cc(CN4CCOCC4)c(O)c(OC)c3)C2=O)cc(CN2CCOCC2)c1O | 58.6% (inactive)
COc1ccc(C2C3=C(COC3=O)N(CCO)c3cc4c(cc32)OCCO4)cc1 (stereo not given) | 93.7% (inactive)
O=c1oc2ccc(F)cc2c(=O)n1-c1ccc(F)cc1F | -30.5% (active)
O=C(c1nc2ccccc2[nH]1)C1C(c2ccc([N+](=O)[O-])cc2)C2CC3CCCCC3N2[C@@]12C(=O)Nc1cc(Cl)ccc12 (stereo not given in full) | -1.18% (active)
C=C[C@@H]1CCC/C=C/[C@@H]2C[C@H](O)C[C@H]2[C@H](O)/C=C/C(=O)O1 | -17.9% (active)
CC(C)C[C@H](C(=O)N[C@@H](C)C(N)=O)N1CC=CCN(O)S1(=O)=O | 125% [5 µM] (inactive)
O=c1oc2ccc(Cl)cc2c(=O)n1-c1ccc(I)cc1F | -75.5% (active)
O=C(COc1cc(O)c2c(=O)cc(-c3ccccc3)oc2c1)Nc1ccccc1C(F)(F)F | 55.9% (inactive)
CCn1c(-c2nonc2Nc2ccc(OC)cc2)nc2ccccc21 | 78.8% (inactive)
CCN(CCO)CCNc1ccc(C)c2sc3cc(Cl)ccc3c(=O)c12 | 1.76% (active)
C[n+]1c2ccccc2nc2ccc(NCCO)cc21 | 75.1% (inactive)
COc1ccc(/C=C2\N=C(c3ccccc3)N(c3ccc(-c4nc5ccc(C)cc5s4)cc3)C2=O)cc1 | 93.6% (inactive)
N#C/C(=C\c1c(-c2ccccc2)[nH]c2ccccc12)S(=O)(=O)c1ccccc1 | 24.2% (inactive)
O=C(Cc1ccccc1)NC(c1ccc(Cl)cc1)c1c(O)ccc2ccccc12 (stereo not given) | 32.8% (inactive)
O=C(Nc1ccc(F)cc1F)c1cc(Br)ccc1O | -49.5% (active)
Cc1ccc2nc(NC(=O)CSC(=S)N3CCN(c4ccccc4)CC3)sc2c1 | 108% (inactive)
CCOc1ccc(Nc2ccnc3cc(Cl)ccc23)cc1 | -19.5% (active)
NS(=O)(=O)c1ccc(CCN=C=S)cc1 | 79.8% (inactive)
COc1ccc(Nc2nc(N/N=C/c3ccc(O)cc3)nc(Nc3ccc([N+](=O)[O-])cc3)n2)cc1 | 105% (inactive)
Nc1nc2c(ncn2[C@@H]2O[C@H](CS)[C@@H](O)[C@H]2O)c(=O)[nH]1 | 99.9% (inactive)

SMILES | growth
COc1cc2c(cc1OC)C(=O)C(CC1CCN(C(=O)Nc3ccc(C)cc3)CC1)C2 (stereo not given) | 69.4% (inactive)
NNC(=O)CNC(=O)Nc1n[nH]c(=S)s1 | 98.3% (inactive)
O=c1oc2ccc(Cl)cc2c(=O)n1-c1ccc(F)cc1F | -35.4% (active)
CCN1C(=O)N(CC)C2Nn3c(s/c(=C\c4ccccc4F)c3=O)=NC21 (stereo not given) | 43.3% (inactive)
COc1cccc(C(=O)NC(c2ccc(C)cc2)c2cc(Cl)c3cccnc3c2O)c1 (stereo not given) | 23.1% (inactive)
O=c1oc2ccc(Br)cc2c(=O)n1-c1ccc(Cl)cc1F | -69.8% (active)
Clc1ccc(Nc2scc3[n+]2CCC3)cc1 | 82.5% (inactive)
CC(C)c1ccc(S(=O)(=O)NC(=O)NC2CCCC2)cc1 | 102% (inactive)
Cn1c(/C=C(\C#N)c2ccccc2)nc2c(N3CCOCC3)nc(Cl)nc21 | 2.31% (active)
CCOC(=O)C1=C(C)N=c2s/c(=C\c3ccccc3O)c(=O)n2C1c1ccc(OC)c2ccccc12 (stereo not given) | 17.6% (inactive)
N[C@@H](CC/[N+]([O-])=N/O)C(=O)O | 111% (inactive)
COc1ccc(-c2nnc(COc3ccc(C(=O)/C=C/c4ccco4)cc3)o2)cc1 | 115% (inactive)
COc1cc(C(=O)Nc2ccc(-c3nc4ccccc4[nH]3)cc2)cc(OC)c1OC | 37.6% (inactive)
O=C1/C(=C\c2ccc[nH]2)c2ccccc2N1c1ccccc1 | 101% (inactive)
O=C(Nc1ccc(F)cc1F)c1cc(I)ccc1O | -33.2% (active)
O=C(CCc1nnc2sc(-c3ccc(Cl)cc3Cl)nn12)c1nc2ncccc2[nH]1 | -68.6% (active)
COc1ccc(C2NCCc3c2[nH]c2ccccc32)cc1CN1CCN(c2ccc(F)cc2)CC1 (stereo not given) | 89.8% (inactive)
CN1CCN(Cc2ccc(NC(=O)c3[nH]ncc3Nc3cc(OC4CCCC4)ncn3)cc2)CC1 | 49.6% (inactive)
COc1cc2nc(-c3cnc(N(C)C)nc3)nc(NC3CCN(Cc4ccccc4)CC3)c2cc1OC | 43.2% (inactive)
Cc1[nH]c2ccccc2c(=O)c1CC=C(Cl)Cl | 96.9% (inactive)
